Test results published in ChEMBL document CHEMBL3988442, “University of Dundee, Small-Polar-MMV Screening Library” (2021).
The whole screen tested about 53,000 compounds, of which about 900 (1.7%) showed an effect of 50% or more. The full list was thinned out, with strong results kept by preference.

Test system: Mycobacterium tuberculosis
Experiment: Cornell - Phenotypic assay to identify agents that inhibit growth of Mycobacterium tuberculosis
Assay type: functional
Set-up: scale not given: direction of the effect not stated beside the values
Conditions: 10 mM as filed; unlikely as a test dose

SMILES | Percent Effect
COCCS(=O)(=O)c1ncc(CN(C)CC(C)C)n1Cc1ccccc1 | -3.776%
CCn1nc(C)c(C(=O)NCc2csc(C3CC3)n2)c1C | 69.61%
CN(C)S(=O)(=O)NC1CC(=O)N(c2ccccc2Cl)C1 (centres undefined) | 14.57%
Fc1ccc(Nc2ccc(C3CCN(Cc4ncc[nH]4)CC3)nc2)nc1 | 12.33%
Cc1cc(C)nc(N2CCC(c3cc(CCO)[nH]n3)C2)n1 (centres undefined) | 21.68%
COc1c(C)cc(C(C(=O)O)N(C)Cc2ccn[nH]2)cc1C (centres undefined) | 14.99%
CNc1nc2c(s1)C(c1ccccc1Cl)CC(=O)N2 (centres undefined) | 45.9%
COc1ccc(CNC(=O)c2ccc(Br)cn2)cc1 | 8.291%
COc1cccc2cc(CNCc3ccnc(N4CCCCC4)c3)oc12 | 60.34%
COc1ccccc1CC(=O)NC(C)c1nc2cccnc2n1C(C)C (centres undefined) | -9.677%
CN1CCCC(c2cccc(-c3ccccc3F)n2)C1 (centres undefined) | 55.32%
O=C(Nc1nc(-c2ccccc2)ns1)N1CCC(F)CC1 | 13.41%
O=C(CN1CCC(c2ccccc2)CC1)NCc1cc2n(n1)CCNC2 | -6.243%
Cc1cc(N2CCOCC2)ccc1NC(C)c1nc(C(C)C)no1 (centres undefined) | 72.08%
CC(C)NC(=O)Nc1ccc2c(c1)ncn2CC(=O)NCCN(C)C | -20.24%
O=C(CNc1ccc(OCC2CCOCC2)cc1)NCc1ccco1 | 31.46%
COc1cc2c(cc1CN1CCC3(CCCN(C)C3=O)C1)OCCO2 (centres undefined) | 14.22%
CCN1CCN(C(C)(C)CNc2nc(C)cc(C3CCC3)n2)CC1 | 8.458%
Cl.Fc1cccc(F)c1Cn1c(C2CCCNC2)cc2cccnc21 (centres undefined) | 30.15%
O=C(NCCS(=O)(=O)N1CCN(c2ncccn2)CC1)C1CC1 | -28.73%
CCc1nnc(CN(C)C(=O)C2CC(=O)N(C3CC3)C2)o1 (centres undefined) | 20.13%
CC(=O)N1CCCC(c2ccnc(N(C)C)n2)C1 (centres undefined) | -19.51%
Cc1cnn(C2CN(Cc3nc(-c4ccsc4)no3)C2)c1 | 18.79%
Cc1ccc(-c2ccccc2CC2(C(=O)NC(C)C)CCCNC2)cc1 (centres undefined) | 60.07%
COc1cccc(CC(C)NC(=O)NC(C)C)c1 (centres undefined) | 44.88%

SMILES | Percent Effect
CN(C)[C@@H]1CN(Cc2ccccn2)C[C@H]1c1cn(C)c2ccccc12.Cl | 54.37%
COc1cccc(C2CC(=O)Nc3nc(N)sc32)c1OC (centres undefined) | 76.98%
O=C(NCCc1coc(-c2ccc(F)cc2)n1)NC1CC1 | 9.97%
CC(C)=CCN1C[C@@H]2CN(C(=O)c3cnccc3C)C[C@]2(C(=O)O)C1 | 13.3%
O=C(Cn1ccc2ccccc21)N1CCC(Oc2ncccc2Br)CC1 | 58.45%
O=C(O)C(F)(F)F.O=C(O)C(F)(F)F.c1cnc(N2CC3(CCN(Cc4cccnc4)C3)C2)nc1 | -25.95%
CC(C)n1cnnc1Cn1ccc2ncccc2c1=O | -16.96%
Cc1cnc(N2CCCn3c(nnc3CN(C)C(C)C)C2)nc1.O=C(O)C(F)(F)F | 8.261%
Cc1nn(C)c(N(C)C)c1CNCC(O)c1ccccc1 (centres undefined) | -2.094%
Cc1cc2c(cc1Cl)C=CC1(CCN(CC(=O)N3CCOCC3)CC1)O2 | -15.66%
COc1cccc(C(=O)NS(=O)(=O)c2cc(Cl)sc2Cl)c1OC(F)F | 16.97%
COc1ccc2c(c1)OCC(CNc1cc(N)nc(SC)n1)C2 (centres undefined) | 106.6%
Cc1ccc(CN2Cc3c(C(=O)N4CCOCC4)nn(C)c3C2)s1.O=C(O)C(F)(F)F | 15.84%
Cc1cccc2c1cnn2CCC(=O)NCc1csc(C2CC2)n1 | 28.59%
CCOCC1CN(Cc2cnn(C)c2)Cc2ncn(C)c21 (centres undefined) | 21.37%
O=C(c1cc(-n2cccn2)ccn1)N(CC(F)(F)F)C1CCCC1 | 17.65%
COc1ccccc1C(O)CNCc1c(C(C)C)nn(C)c1N(C)C (centres undefined) | 50.62%
Cc1ccc(CN2CCc3nnc(CN4CCCC4=O)n3CC2)s1.O=C(O)C(F)(F)F | 32.68%
COCCN1C(=O)CC[C@]12CC[C@@H](NC(=O)c1cnccn1)CC2 | 8.611%
NC(=O)c1ccc(C2CCCN2C(=O)CCc2nc3ccccc3s2)s1 (centres undefined) | -11.96%
COc1ccc(OC2CCN(c3ccncc3)CC2)cc1 | 27.59%
CC(C)Oc1cccc(C(O)CNC(=O)NCc2cccs2)c1 (centres undefined) | 7.446%
CCS(=O)(=O)N1CCc2c(nc(C3CCCN3)nc2NC)C1.Cl (centres undefined) | -16.35%
O=C(NCC1CCCO1)c1cc(-c2ccc3c(c2)CCO3)n[nH]1 (centres undefined) | -17.9%
Cc1cn2nc(N3CCn4c(nnc4C(C)C)C3)sc2n1 | -4.534%

SMILES | Percent Effect
O=C(O)CCCN1C[C@@H](c2ccccc2F)[C@@]2(CCCCC(=O)N2)C1 | 43.05%
O=C(NCCN1CCc2ccccc21)c1cc(-c2ccc(O)cc2)n[nH]1 | 53.46%
CN(C)CCN(C)c1ccc(-c2nc(COc3ccccc3)no2)cn1 | 54.95%
COc1ccc(CC(=O)Nc2c(C)nc(N3CCCC3)nc2C)cc1 | 59.35%
Cc1cc(-n2cncn2)n2ncnc2n1 | 64.26%
COc1cccc(N2CCN(C(=O)COc3c(C)occc3=O)CC2)c1 | 16.48%
CCCn1nnc(NCc2cc(Br)cc(Br)c2OC)n1 | 40.71%
Fc1ccc(N2CCC3(CC2)CC(OCc2cccnc2)CO3)cc1.O=C(O)C(F)(F)F (centres undefined) | 62.76%
O=C(Nc1ccc(Br)cc1F)c1ccc(N2CCOCC2)nn1 | -1.334%
Cc1nn2c(=O)/c(=C\c3cccs3)sc2nc1=O | 10.56%
COc1ccc(S(=O)(=O)Nc2cnc(N(C)C)nc2)cc1 | -14.34%
C[C@H](NC(=O)N1CCN(c2ccc(Cl)cc2)CC1)C(=O)N1CCSCC1 | 11.26%
CCOC(=O)CN1CC(c2nc(-c3ccsc3)no2)C1.O=C(O)C(=O)O | 51.67%
CCOc1ccnc(N2CCN(C(=O)c3cccnc3)CC2)n1 | -18.66%
Cc1[nH]c2c(C)cccc2c1CC(=O)N(C)CCN(C)C.O=C(O)CC(O)(CC(=O)O)C(=O)O | 27.37%
CCc1ccccc1NCc1nc2[nH]c(C)c(C)c(=O)n2n1 | -10.14%
CC(C)c1n[nH]c(C(=O)Nc2ccnn2C(C)C)c1Br | -19.54%
Cc1cnn(C2CN(Cc3nnc(-c4ccccc4Cl)o3)C2)c1 | -48.85%
O=C(CCS(=O)(=O)C1CCCC1)N1CCCC1c1ccsc1 (centres undefined) | -6.93%
O=C(c1cc[nH]n1)N1CCOCC2(C1)CN(c1ccccc1)C(=O)CO2 (centres undefined) | 56%
CC(C)c1cc(C2CCCN2C(=O)c2cn3ccsc3n2)no1 (centres undefined) | 31.59%
Cc1nonc1CNC(=O)C(C)Oc1cccc(F)c1 (centres undefined) | 53.11%
Cc1c(C(=O)NC(C)C(C)C)nnn1-c1cccc2c1CCN(C)C2 (centres undefined) | 4.546%
Cc1cc(N2CCOCC(Cc3ccc4[nH]ccc4c3)C2)ncn1 (centres undefined) | 26.85%
COCCS(=O)(=O)c1ncc(CN(C)C)n1Cc1ccccc1 | 5.309%

SMILES | Percent Effect
COCC1c2nnn(CC3CC3)c2CCN1Cc1ccncc1.O=C(O)C(F)(F)F.O=C(O)C(F)(F)F (centres undefined) | 18.59%
Cc1nc(CN2CCCN(C(=O)CC(C)n3cccc3)CC2)cs1 (centres undefined) | 7.748%
CCS(=O)(=O)N1CC(c2nc(-c3ccsc3)no2)C1 | -31.96%
Cc1cc(C)nc(Nc2nccnc2C2CCCN(CCO)C2)n1 (centres undefined) | 54.85%
CN(C)C1Cc2ccccc2N(S(=O)(=O)c2ccc(C#N)cc2)C1 (centres undefined) | 12.67%
CCCN1CCN(C(=O)Nc2ccccc2Cl)[C@H]2CS(=O)(=O)C[C@H]21 | 2.165%
Cc1csc(CNC(=O)N2CCN(Cc3ccco3)CC2)n1 | 5.266%
CC(=O)N1CCC(c2n[nH]cc2-c2ccnc(N)c2)C1 (centres undefined) | -32.92%
COc1cccc(CNc2ccc(F)c(Cl)c2)c1O | 58.04%
CCn1ccc(-c2cc(NCCCOc3cccc(C)c3)nc(C)n2)n1 | 27.92%
COc1ccc(C2CCCN2C(=O)Nc2ccc(OC)nc2)cc1 (centres undefined) | 1.248%
O=C(NCCn1ccnc1)N1CCN(Cc2cccs2)CC1 | -4.677%
CN(Cc1ccc(-n2cccn2)cc1)C(=O)CCC(F)(F)F | -2.335%
Cc1cc(-c2ccc(=O)n(CCNC(=O)C3CCCCC3)n2)c(C)o1 | 6.455%
Cc1ccc(C(=O)N2CC[C@@]3(C[C@@H](NS(C)(=O)=O)CCO3)C2)s1 | 6.984%
CC(C)(NC(=O)c1coc(COc2cccc(F)c2)n1)C(N)=O | 8.84%
COCCn1ccc(=O)c(OCC(=O)Nc2ccc(Br)cc2)c1C | 27.51%
Cc1cc(OCC(=O)NS(=O)(=O)c2c(C)noc2C)ccc1Cl | 39.96%
CC(=O)c1ccc(NC(=O)NCc2cccc(N(C)C)n2)cc1C | 76.43%
OC(CN1CCC(c2ccn[nH]2)CC1)c1ccccc1F (centres undefined) | 11.88%
COc1cccc(C2C3=C(COC3=O)Nc3[nH]nc(C)c32)c1O (centres undefined) | -49.1%
O=C1CCC(C(=O)Nc2ccc(=O)n(Cc3ccccc3Cl)c2)N1 (centres undefined) | -13.24%
CC1CCN(C(=O)CN2CC(c3nc(C4CC4)no3)C2)CC1.O=C(O)C(=O)O | -25.89%
COc1ccc([C@@H]2CN(Cc3ccncc3)C[C@H]2c2cc[nH]n2)cc1.O=C(O)CC(O)(CC(=O)O)C(=O)O | 34.94%
